Measurements published in PubChem BioAssay AID588689 (Southern Research Specialized Biocontainment Screening …, 2011).
About 1,000 (0.29%) of roughly 340,000 compounds were called active. Rule as the data show it: inconclusive = inhibition above about 29% without an active follow-up result; inactive = below that. Not all results are given here. Potency and affinity values are given separately.

Biological target: Genome polyprotein (Dengue virus type 2 (strain 16681-PDK53)) (UniProt P29991)
Experiment: flavivirus cap methylation enzyme inhibition – biochemical, confirmation dose response, primary screen (AID 588689)
Settings: Dengue-2 NS5 methyltransferase capping enzyme assay, at 25 µM, stronger effect = higher value

Row | Compound | inhibition | inhibition (measured here: pilot screen replicate inhibition)
1 | CCCCOc1ccc(-c2cnc3ccccc3n2)cc1 | 1.6% (inactive) | –
2 | Cc1cc(N2CCC(C(=O)NCC3CC3)CC2)nc(-c2ccccc2)n1 | -10.6% (inactive) | –
3 | COC(=O)N(C)C[C@H]1OCc2cnnn2CCCC(=O)N([C@@H](C)CO)C[C@@H]1C | 0% (inactive) | –
4 | CC(C)N1C(=O)S/C(=C\c2ccc(-c3ccc(Cl)c(C(=O)O)c3)o2)C1=O | 9.54% (inactive) | –
5 | CC1=NOC(=O)/C1=C\c1ccc(-c2ccccc2Br)o1 | 3.96% (inactive) | –
6 | CC1(C)OC(=O)C(=Cc2ccc(-c3ccc(Cl)c(C(=O)O)c3)o2)C(=O)O1 | -35.6% (inactive) | –
7 | CC1=NOC(=O)/C1=C\c1ccc(-c2ccc(Br)cc2)o1 | 24.5% (inactive) | –
8 | CC1=NOC(=O)/C1=C\c1ccc(-c2cccc(Cl)c2)o1 | 6.14% (inactive) | –
9 | CC1=NOC(=O)/C1=C/c1ccc(-c2ccc(Cl)cc2)o1 | 19% (inactive) | –
10 | CC(=O)N(c1ccccc1)c1nc2ccccc2s1 | -3.1% (inactive) | –
11 | O=C(CNCc1ccccc1Cl)Nc1ccc(C(=O)N2CCCCC2)cc1 | -14.1% (inactive) | –
12 | CNC(=O)c1ccsc1NC(=O)CS(=O)(=O)c1ccc(F)cc1 | -0.55% (inactive) | –
13 | CCN1CCN(CCCN(Cc2ccco2)C(=S)Nc2cccc(Cl)c2C)CC1 | 5.26% (inactive) | –
14 | Nc1cc(=O)[nH]c(SCC(=O)Nc2cccnc2Cl)n1 | 11.6% (inactive) | –
15 | COc1cccc(/C=C2\CCc3ccccc3C2=O)c1 | 1.96% (inactive) | –
16 | O=C1NN(c2ccc(Br)cc2)C(=O)/C1=C\c1ccc(O)cc1O | -25.4% (inactive) | –
17 | N#C/C(=C\c1cccc(OC(=O)c2cccs2)c1)C(N)=O | -25% (inactive) | –
18 | O=C1OC(c2ccccc2)=N/C1=C/c1cccc(OC(=O)c2cccs2)c1 | 6.35% (inactive) | –
19 | COc1cc(C=C2C(=O)c3ccccc3C2=O)cc(OC)c1 | 18% (inactive) | –

Row | Compound | inhibition | inhibition (measured here: pilot screen replicate inhibition)
20 | Cc1cc(/C=C2\C(=O)NN(c3ccccc3)C2=O)c(C)n1-c1ccccc1O | 2.89% (inactive) | –
21 | COc1cc(/C=C2/C(=O)NN(c3ccccc3)C2=O)cc(Br)c1O | -40.3% (inactive) | –
22 | COc1ccc(-n2c(C)cc(/C=C3\C(=O)NN(c4ccccc4)C3=O)c2C)cc1 | 3.87% (inactive) | –
23 | COc1cccc(/C=C2/NC(=O)N(CC(=O)Nc3ccc(C)cc3)C2=O)c1OCc1cccc(C(=O)O)c1 | -3.96% (inactive) | –
24 | Cc1ccc2nc(-c3ccccc3)cc(C(=O)N3CCc4ccccc4C3)c2c1 | -5.47% (inactive) | –
25 | NC(N)=N/N=C/c1ccc(OCc2ccccc2Cl)cc1 | -0.7% (inactive) | –
26 | Cc1ccc(-c2nc3c(c(=O)c4ccccc4n3C)c(=O)n2-c2ccc(F)cc2)cc1 | 0.78% (inactive) | –
27 | CCc1ccc(C(=O)C(C)OC(=O)c2nc3nc(C)cc(C)n3n2)cc1 (stereo not drawn) | -7.33% (inactive) | –
28 | O=C1NN(c2ccccc2)C(=O)/C1=C\c1ccccc1 | 8.92% (inactive) | –
29 | COc1cc(/C=C2/C(=O)NN(c3ccc(F)cc3)C2=O)cc(Cl)c1O | -28% (inactive) | –
30 | O=C1NN(c2ccccc2)C(=O)C1=Cc1ccccc1 | 25.9% (inactive) | –
31 | C#CCOc1ccc(/C=C2/C(=O)NN(c3ccc(F)cc3)C2=O)cc1OC | 14.3% (inactive) | –
32 | COc1ccc2oc(C(=O)OCC(=O)N(C)C3CCS(=O)(=O)C3)c(C)c2c1 (stereo not drawn) | -8.65% (inactive) | –
33 | O=C(CNC(=O)c1ccc(F)cc1)N/N=C/c1cn[nH]c1-c1ccccc1 | -12.6% (inactive) | –
34 | CN(CC(=O)Nc1ccc(F)cc1)C(=O)CSc1nncs1 | -2.59% (inactive) | –
35 | CCCCC(=O)Nc1nnc(-c2ccco2)o1 | 1.48% (inactive) | –
36 | CCNS(=O)(=O)c1ccc(NC(=O)Nc2ccc3c(c2)OCO3)cc1 | -8.45% (inactive) | –
37 | Cc1c(F)cccc1NS(=O)(=O)c1ccc2c(c1)c(C)cc(=O)n2C | -4.58% (inactive) | –
38 | O=C1C(Cl)=C(NCCCN2CCOCC2)C(=O)c2ccccc21 | 17% (inactive) | –

Row | Compound | inhibition | inhibition (measured here: pilot screen replicate inhibition)
39 | O=C1C(Cl)=C(NCCN2CCOCC2)C(=O)c2ccccc21 | 4.52% (inactive) | –
40 | CN1CCN(C2=C(NS(=O)(=O)c3ccccc3)C(=O)c3ccccc3C2=O)CC1 | 7.03% (inactive) | –
41 | NC(=O)C1CCN(C2=C(NS(=O)(=O)c3ccccc3)C(=O)c3ccccc3C2=O)CC1 | 0.77% (inactive) | –
42 | NC(=O)C1CCN(C2=C(NS(=O)(=O)c3ccc(Cl)cc3)C(=O)c3ccccc3C2=O)CC1 | 7.95% (inactive) | –
43 | O=C1C(Cl)=C(N2CCN(c3ccccc3[N+](=O)[O-])CC2)C(=O)c2ccccc21 | 3.21% (inactive) | –
44 | Cc1ccc(C=NNc2ccc([N+](=O)[O-])cn2)cc1 | -5.44% (inactive) | –
45 | O=S(=O)(c1cc(Cl)ccc1Cl)N1CC2CCCN2c2ccc(C(F)(F)F)cc21 (stereo not drawn) | -10.5% (inactive) | –
46 | Cc1ccc2cc(CCNC(=O)c3cccc([N+](=O)[O-])c3)c(=O)[nH]c2c1C | 2.58% (inactive) | –
47 | CCCn1c(=O)c2ccccc2n2c(SCC(=O)c3ccc(CC)cc3)nnc12 | -1.12% (inactive) | –
48 | Cc1cc(CN2CCCC(CNC(=O)c3ccc(F)cc3)C2)cc(C)c1O (stereo not drawn) | -7.66% (inactive) | –
49 | CCCOc1ccc(C2C(C(=O)c3cc4ccccc4o3)=C(O)C(=O)N2c2cc(C)on2)cc1 (stereo not drawn) | 27.6% (inactive) | –
50 | COc1ccc(C2C(C(C)=O)=C(O)C(=O)N2c2ccccn2)cc1 (stereo not drawn) | 0.65% (inactive) | –
51 | C=CCOc1cccc(C2C(C(=O)c3ccc(C)o3)=C(O)C(=O)N2CCN(C)C)c1 (stereo not drawn) | -3.18% (inactive) | –
52 | C=CCOc1cccc(C2C(C(=O)c3ccc(C)o3)=C(O)C(=O)N2Cc2ccncc2)c1 (stereo not drawn) | -1.6% (inactive) | –
53 | Cc1cc(N2C(=O)C(O)=C(C(=O)c3cc4ccccc4o3)C2c2cccc(Br)c2)no1 (stereo not drawn) | 5.32% (inactive) | –
54 | CCCOc1ccc(/C(O)=C2\C(=O)C(=O)N(c3ccccn3)C2c2ccccc2F)cc1C (stereo not drawn) | 22.2% (inactive) | –
55 | COc1cccc(C2C(C(=O)c3cc4ccccc4o3)=C(O)C(=O)N2c2cc(C)on2)c1 (stereo not drawn) | 11.6% (inactive) | –
56 | CCCOc1ccc(C2C(C(=O)c3cc4ccccc4o3)=C(O)C(=O)N2c2cc(C)on2)cc1OC (stereo not drawn) | -3.55% (inactive) | –
57 | COc1cc(C2CC(=O)Oc3cc(O)ccc32)cc(OC)c1OC (stereo not drawn) | 1.65% (inactive) | 3.63%
